Results on eight sequences are retold here after PMC7862700, “An all-to-all approach to the identification of sequence-specific readers for epigenetic DNA modifications on cytosine”.

Common to all, as to assay: DAPPL (digital affinity profiling via proximity ligation, sequencing); 10 mM Tris-HCl pH 7.5, 50 mM NaCl, 1 mM DTT, 4% glycerol, room temperature, 30 min; GST-TFs on glutathione beads, 16-mer random dsDNA library, 0.1% formaldehyde crosslink after washing; high values mean tight binding
What all share (conditions): protein: recombinant; tags: N-terminal GST; dsDNA, one strand shown

In assay [1] the target is T1, ERF (Homo sapiens, UniProt P50548 1-548).
T1 sequence: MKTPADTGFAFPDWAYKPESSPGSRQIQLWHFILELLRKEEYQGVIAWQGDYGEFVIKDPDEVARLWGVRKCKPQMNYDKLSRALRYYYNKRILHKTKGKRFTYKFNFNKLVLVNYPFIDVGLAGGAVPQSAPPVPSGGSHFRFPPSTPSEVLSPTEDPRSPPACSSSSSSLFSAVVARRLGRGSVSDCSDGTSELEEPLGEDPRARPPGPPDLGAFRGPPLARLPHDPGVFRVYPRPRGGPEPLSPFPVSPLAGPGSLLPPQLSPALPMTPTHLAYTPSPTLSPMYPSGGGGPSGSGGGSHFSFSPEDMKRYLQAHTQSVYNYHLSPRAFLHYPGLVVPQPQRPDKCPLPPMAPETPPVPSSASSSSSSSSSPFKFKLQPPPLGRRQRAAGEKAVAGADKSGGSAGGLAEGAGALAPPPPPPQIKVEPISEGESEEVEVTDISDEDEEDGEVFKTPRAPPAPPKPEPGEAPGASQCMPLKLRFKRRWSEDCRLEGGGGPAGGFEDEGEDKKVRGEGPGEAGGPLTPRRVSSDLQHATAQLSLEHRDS
The gist of the method: (§1)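 A tag-only sample was pooled with DNA-barcoded human transcription factors that had been expressed in yeast as GST fusions and captured on glutathione beads. The pools were incubated for 30 min at room temperature with 200 nmole of a random double-stranded 16-mer DNA library in Tris/NaCl/DTT/glycerol buffer, then washed, crosslinked with 0.1% formaldehyde, proximity-ligated (BsaI/T4 ligase, 1 h, 37 °C), PCR-amplified and sequenced on an Illumina NextSeq500. Binding signal is each hexamer's read frequency for a factor divided by its frequency for the tag-only sample.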

Assay [2] deals with T2, ETV3L (Homo sapiens, UniProt Q6ZN32 1-361).
T2 sequence: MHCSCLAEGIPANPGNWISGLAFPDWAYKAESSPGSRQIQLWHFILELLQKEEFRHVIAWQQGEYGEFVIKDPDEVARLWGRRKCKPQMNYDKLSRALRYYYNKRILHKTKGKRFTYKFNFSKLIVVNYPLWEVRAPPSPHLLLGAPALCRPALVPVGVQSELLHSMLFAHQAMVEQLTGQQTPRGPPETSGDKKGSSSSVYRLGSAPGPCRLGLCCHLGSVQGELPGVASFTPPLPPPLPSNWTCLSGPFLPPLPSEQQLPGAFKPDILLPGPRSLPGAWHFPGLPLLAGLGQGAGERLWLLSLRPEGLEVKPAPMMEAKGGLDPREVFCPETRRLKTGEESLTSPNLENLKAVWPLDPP
The gist of the method: as §1

Assay [3] has as its target T3, ETS2 (Homo sapiens, UniProt P15036 1-469).
T3 sequence: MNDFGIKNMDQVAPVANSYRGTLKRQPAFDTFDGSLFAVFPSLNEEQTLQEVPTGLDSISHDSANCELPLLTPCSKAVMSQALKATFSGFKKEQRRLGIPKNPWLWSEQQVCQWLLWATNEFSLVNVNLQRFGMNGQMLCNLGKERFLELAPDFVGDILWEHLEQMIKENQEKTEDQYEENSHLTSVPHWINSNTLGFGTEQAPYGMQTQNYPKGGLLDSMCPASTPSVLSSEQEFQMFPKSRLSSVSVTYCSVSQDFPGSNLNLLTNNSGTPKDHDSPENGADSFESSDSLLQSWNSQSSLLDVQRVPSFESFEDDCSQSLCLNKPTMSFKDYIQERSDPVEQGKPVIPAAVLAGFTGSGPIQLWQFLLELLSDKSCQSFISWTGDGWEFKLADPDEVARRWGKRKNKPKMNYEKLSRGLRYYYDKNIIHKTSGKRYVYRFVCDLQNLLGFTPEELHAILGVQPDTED
Summed up: as §1

Assay [4] has as its target T4, ETV7 (Homo sapiens, UniProt Q9Y603 1-341).
T4 sequence: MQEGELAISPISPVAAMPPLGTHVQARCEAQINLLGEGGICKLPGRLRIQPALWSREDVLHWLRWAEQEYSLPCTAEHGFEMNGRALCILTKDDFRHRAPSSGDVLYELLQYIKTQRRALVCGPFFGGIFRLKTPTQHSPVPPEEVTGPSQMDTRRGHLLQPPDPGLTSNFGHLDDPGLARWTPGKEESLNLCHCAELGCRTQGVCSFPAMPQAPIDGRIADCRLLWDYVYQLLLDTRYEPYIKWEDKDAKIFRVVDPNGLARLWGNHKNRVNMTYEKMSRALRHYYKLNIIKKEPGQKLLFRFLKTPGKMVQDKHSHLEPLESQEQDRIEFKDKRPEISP
Summed up: as §1

In assay [5] the target is T5, ELF5 (Homo sapiens, UniProt Q9UKW6-2 1-255).
T5 sequence: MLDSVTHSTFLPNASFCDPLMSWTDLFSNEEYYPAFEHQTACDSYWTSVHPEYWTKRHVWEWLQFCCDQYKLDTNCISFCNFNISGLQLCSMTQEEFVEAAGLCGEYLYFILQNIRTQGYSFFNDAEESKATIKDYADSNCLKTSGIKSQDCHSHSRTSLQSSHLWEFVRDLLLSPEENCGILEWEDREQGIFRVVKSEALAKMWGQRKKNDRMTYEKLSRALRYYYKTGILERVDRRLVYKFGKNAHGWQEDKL
The gist of the method:
as §1

For assay [6], the target named is T6, ETV3 (Homo sapiens, UniProt P41162-2 1-143).
T6 sequence: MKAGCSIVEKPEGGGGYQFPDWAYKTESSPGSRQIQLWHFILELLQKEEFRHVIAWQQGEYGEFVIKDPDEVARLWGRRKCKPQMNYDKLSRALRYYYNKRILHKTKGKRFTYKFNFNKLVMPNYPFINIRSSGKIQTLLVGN
The gist of the method: as §1

The target in assay [7] is ETV6 (Homo sapiens, UniProt P41212 1-452). Summed up: as §1
In assay [8] the target is T7, SPDEF (Homo sapiens, UniProt O95238 1-335).
T7 sequence: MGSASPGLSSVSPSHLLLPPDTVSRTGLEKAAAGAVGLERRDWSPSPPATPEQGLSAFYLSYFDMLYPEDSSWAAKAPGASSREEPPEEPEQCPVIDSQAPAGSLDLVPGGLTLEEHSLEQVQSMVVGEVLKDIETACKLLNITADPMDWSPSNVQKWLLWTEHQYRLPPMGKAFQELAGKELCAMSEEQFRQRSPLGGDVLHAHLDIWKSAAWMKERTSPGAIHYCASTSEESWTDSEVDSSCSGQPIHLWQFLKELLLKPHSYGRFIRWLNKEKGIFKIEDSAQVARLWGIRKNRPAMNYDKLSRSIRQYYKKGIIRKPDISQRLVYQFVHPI
Summed up:
as §1

Chain of ETV6 (P41212 whole entry): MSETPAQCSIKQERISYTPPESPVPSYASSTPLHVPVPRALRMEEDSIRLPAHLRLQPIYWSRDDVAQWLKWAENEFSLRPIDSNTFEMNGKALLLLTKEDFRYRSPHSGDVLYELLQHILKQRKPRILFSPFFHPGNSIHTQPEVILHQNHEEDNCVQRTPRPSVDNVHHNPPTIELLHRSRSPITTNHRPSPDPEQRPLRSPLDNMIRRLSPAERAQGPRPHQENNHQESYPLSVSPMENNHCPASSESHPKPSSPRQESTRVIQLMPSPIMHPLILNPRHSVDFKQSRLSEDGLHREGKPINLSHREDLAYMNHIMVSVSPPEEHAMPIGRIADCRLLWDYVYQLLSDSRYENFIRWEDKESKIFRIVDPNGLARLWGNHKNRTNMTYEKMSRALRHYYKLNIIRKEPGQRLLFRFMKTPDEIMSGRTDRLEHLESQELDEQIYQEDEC

As to GAACAT, the binding signal is 1.1 fold enrichment (6-mer frequency, TF over GST control) in assay [1]; 1.01 fold enrichment (6-mer frequency, TF over GST control) in assay [2]; 1 fold enrichment (6-mer frequency, TF over GST control) in assay [3]; 1.11 fold enrichment (6-mer frequency, TF over GST control) in assay [4]; 1.09 fold enrichment (6-mer frequency, TF over GST control) in assay [5]; 1.08 fold enrichment (6-mer frequency, TF over GST control) in assay [6]. Also, the binding signal in assay [7] was 1.07 fold enrichment (6-mer frequency, TF over GST control).
As for AGCTGC, the binding signal was 1.17 fold enrichment (6-mer frequency, TF over GST control) in assay [1]; 1.07 fold enrichment (6-mer frequency, TF over GST control) in assay [2]; 1.17 fold enrichment (6-mer frequency, TF over GST control) in assay [3]; 1.16 fold enrichment (6-mer frequency, TF over GST control) in assay [4]; 1.06 fold enrichment (6-mer frequency, TF over GST control) in assay [5]; 1.16 fold enrichment (6-mer frequency, TF over GST control) in assay [6]. In assay [7], the binding signal was 1.11 fold enrichment (6-mer frequency, TF over GST control).
As for TAGTGC, the binding signal in assay [1] is 1.12 fold enrichment (6-mer frequency, TF over GST control); in assay [2] it was 1.05 fold enrichment (6-mer frequency, TF over GST control); in assay [3], 1.08 fold enrichment (6-mer frequency, TF over GST control); in assay [8] it was 1.06 fold enrichment (6-mer frequency, TF over GST control); in assay [6], 1.05 fold enrichment (6-mer frequency, TF over GST control); in assay [7], 1.12 fold enrichment (6-mer frequency, TF over GST control).
As for ACGCAC, the binding signal in assay [1] is 1.13 fold enrichment (6-mer frequency, TF over GST control); in assay [2], 1.01 fold enrichment (6-mer frequency, TF over GST control); in assay [3], 1.09 fold enrichment (6-mer frequency, TF over GST control); in assay [4], 1.03 fold enrichment (6-mer frequency, TF over GST control); in assay [5], 1.03 fold enrichment (6-mer frequency, TF over GST control); in assay [6], 1.13 fold enrichment (6-mer frequency, TF over GST control). In assay [7], the binding signal is 1.02 fold enrichment (6-mer frequency, TF over GST control).
As to GTCACT, the binding signal in assay [1] was 1.07 fold enrichment (6-mer frequency, TF over GST control); in assay [2] it was 1.08 fold enrichment (6-mer frequency, TF over GST control); in assay [3], 1.13 fold enrichment (6-mer frequency, TF over GST control); in assay [4], 1.09 fold enrichment (6-mer frequency, TF over GST control); in assay [5] it was 1.07 fold enrichment (6-mer frequency, TF over GST control); in assay [6] it was 1.01 fold enrichment (6-mer frequency, TF over GST control).
As to GCTGAC, the binding signal in assay [1] was 1.08 fold enrichment (6-mer frequency, TF over GST control); in assay [2], 1.09 fold enrichment (6-mer frequency, TF over GST control); in assay [3], 1.11 fold enrichment (6-mer frequency, TF over GST control); in assay [4] it was 1.12 fold enrichment (6-mer frequency, TF over GST control); in assay [5] it was 1.05 fold enrichment (6-mer frequency, TF over GST control); in assay [6] it was 1.17 fold enrichment (6-mer frequency, TF over GST control). For the same sequence, the binding signal in assay [7] was 1 fold enrichment (6-mer frequency, TF over GST control).
For TGACTG, the binding signal in assay [1] was 1.15 fold enrichment (6-mer frequency, TF over GST control); in assay [2], 1.16 fold enrichment (6-mer frequency, TF over GST control); in assay [3], 1.17 fold enrichment (6-mer frequency, TF over GST control); in assay [8] it was 1.05 fold enrichment (6-mer frequency, TF over GST control); in assay [7], 1.06 fold enrichment (6-mer frequency, TF over GST control).
As to TAGCAG, the binding signal in assay [1] was 1.11 fold enrichment (6-mer frequency, TF over GST control); in assay [2], 1.07 fold enrichment (6-mer frequency, TF over GST control); in assay [3] it was 1.02 fold enrichment (6-mer frequency, TF over GST control); in assay [4] it was 1.07 fold enrichment (6-mer frequency, TF over GST control); in assay [5], 1.05 fold enrichment (6-mer frequency, TF over GST control).
